Most compounds without a hit are left out; they make up all but 10% or so of the library.
HP1b binding inh: blocks HP1-beta chromodomain binding to methylated histone tails; actives 0.56% (n = 390,000); P83916; Potency, µM (doses to about 114 µM), most hits filed as inhibitors; AlphaScreen HP1-beta / biotin-H3K9me3 peptide binding; also: nearly all actives have a fitted effect of over 70% in size
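HP1-beta protein (50 nM final) preincubated 30 min at room temperature with biotinylated H3(1-18)K9me3 peptide (50 nM) in PBS pH 7.4, 0.01% Tween-20, then compound added for 30 min. AlphaScreen streptavidin donor/nickel chelate acceptor beads (10 ug/mL final), 30 min dark, luminescence read.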
JMJD2A Tudor inh: JMJD2A Tudor domain (human) inhibition; Potency, µM (doses to about 114 µM), most hits filed as inhibitors; actives 4.4% (n = 390,000); O75164; AlphaScreen JMJD2A-Tudor / H3K4me3 peptide binding; AID 504339; also: nearly all actives have a fitted effect of over 50% in size
G9a inh: blocks human histone lysine methyltransferase G9a; Q96KQ7; G9a H3K9 monomethylation, AlphaScreen, 2 h; Potency, µM (doses to about 102 µM), hits mostly inhibitors; actives 8.8% (n = 350,000); AID 504332; also: nearly all actives have a fitted effect of over 75% in size
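AlphaScreen detection with an anti-monomethyl H3K9 antibody quantified product after a 2 h room-temperature reaction containing 500 nM biotinylated H3K9 peptide, 20 µM SAM and 20 nM enzyme, which had been preincubated 15 min with compound.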
Six1-Eya2 inh: Six1/Eya2 interaction inhibition. Q15475+O00167. AlphaScreen GST-Six1/His-Eya2 binding, biochemical; active compounds read low. activity change, % (concentration not given with the values). actives 0.56% (n = 360,000); in the data active = activity change below about -65%; inconclusive = mostly about -30% to -63%
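GST-Six1 + His-Eya2 (5X stock: 250/500 nM); Tris pH 8.0, 300 mM NaCl, 0.05% BSA, 0.02% Tween 20; GSH donor/Ni acceptor beads; 1 h 37 °C dark; AlphaScreen readout.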
CtBP-E1A blk: inhibitors of CtBP/E1A interaction; AlphaScreen GST-E1A/His-CtBP binding, 1536-well; active compounds read low; activity change, % (test concentration not listed); actives 0.49% (n = 340,000); AID 651724; in the data active = activity change below about -65%; inconclusive = mostly about -30% to -63%
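In 5 uL wells, 23 nL compound meets equimolar GST-E1A and His-CtBP (5X stock 125 nM each) for 2 h, 37 °C. Beads (5X, 50 ug/mL) then 1 h, 37 °C, dark.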
BAZ2B block: blocks human BAZ2B; AlphaScreen BAZ2B-H3K14Ac peptide displacement; Potency, µM (doses to about 114 µM), most hits filed as inhibitors; actives 4.4% (n = 360,000); also: nearly all actives have a fitted effect of over 60% in size
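AlphaScreen displacement of biotin-H3(5-23)K14Ac peptide (50 nM final) from BAZ2B (50 nM final) in PBS pH 7.4, 0.01% Tween-20; complex preformed 30 min RT, then compounds (top 110 uM) 30 min RT, beads 20 min dark.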
A number is an active result; i = inactive; ? = inconclusive; nt = no result given; ! = a repeat was not active; [ ] = dose if it differs, or a comment. Unless noted, calls follow the shape of the dose curve; as a rule, active = well fitted inhibition curve with a large enough effect; inconclusive = small, poorly fitted or top-dose-only effect; inactive = no such curve, though single readings can be large or run the other way.

SMILES	HP1b binding inh	JMJD2A Tudor inh	G9a inh	Six1-Eya2 inh	CtBP-E1A blk	BAZ2B block
COc1cc(NC2c3ccccc3C(=O)N2Cc2ccc3c(c2)OCO3)cc(OC)c1OC (centres undefined)	i	i	?	i	i	i
COc1ccc(-c2csc(NC(=O)c3cc(C)oc3C)n2)cc1OC	i	?	50µM	i	?	35µM
O=c1[nH]c2cc(Cl)c(Br)cc2o1	i	i	nt	i	i	nt
Cc1c([N+](=O)[O-])cc(C(=O)Oc2cccc(C(=S)N3CCOCC3)c2)cc1[N+](=O)[O-]	i	i	15.8µM	i	i	?
Cc1cccc(NS(=O)(=O)c2ccc(NC(=O)N3CCCC3)cc2)c1	i	i	i	nt	nt	i
COc1cccc(CNC(=O)C2CCC(=O)N(C3CC3)C2)c1OC (centres undefined)	i	i	nt	i	i	i
CC1(C)Cc2c(sc3[nH]c(=S)[nH]c(=O)c23)CO1	i	89.1µM	nt	i	i	i
Cn1cccc1Cc1nnc(SCC(=O)N2CCCCCC2)n1-c1ccc(F)cc1	i	i	50.1µM	i	i	i
CCOC(=O)NC(=S)c1ccc[nH]1	i	i	i	i	i	i
COc1cccc(C(=O)N2CCC[C@@H]2C(=O)N2CCC[C@H]2C(=O)NCc2ccncc2)c1	nt	nt	nt	i	i	nt
O=C(NNC(=O)c1cc2cc3ccccc3nc2s1)c1cccc(Cl)c1	i	50µM	32µM	i	i	i
C=CCNC(=S)NNC(=O)c1ccco1	i	i	i	i	i	i
CCOC(=O)c1oc2ccc(CNC3CCCCC3)c(Cl)c2c1C	?	3.98µM	10µM	i	i	?
Cc1ccc(S(=O)(=O)Nc2nc3ccccc3nc2NCC2CCCO2)c(C)c1 (centres undefined)	i	i	i	i	i	i
COc1cc(C(CCN2CCCC(C)C2)c2c(OC)cc(OC)c3c2OC(=O)CC3c2ccc(N(C)C)cc2)cc(OC)c1OC (centres undefined)	?	16µM	?	?	i	14µM
O=C(CN1C(=O)c2ccccc2S1(=O)=O)Nc1ncc([N+](=O)[O-])s1	i	3.5µM	?	i	i	?
CC1(c2ccccc2)NC(=O)N(CC(=O)N(c2ccccc2)C2CCS(=O)(=O)C2)C1=O (centres undefined)	i	i	nt	i	i	nt
Cc1oc(-c2ccc(C(=O)NCCN(C)C)cc2)nc1CS(=O)(=O)c1ccccc1	i	i	i	nt	nt	i
COc1ccc([C@]23Cc4c(ccc5ccccc45)C(O2)C2=C(CC4(CCCCC4)OC2=O)O3)cc1	nt	nt	i[2.33 µM]	nt	nt	i[22.9 µM]
C=Cc1ccc(Cn2c(C)c(C(=O)NCCC#N)sc2=O)cc1	nt	nt	nt	i	i	nt
CCn1c(C(=O)OC)cc2c1ccn2-c1ccc(F)cc1	?	3.2µM	?	i	i	13µM
N#Cc1nc(-c2ccc(COc3ccccc3)o2)oc1N1CCCCC1	?	?	4.5µM	nt	nt	5µM
CCc1nc2ccc(C(=O)NCc3ccccc3OC)cn2c1N(C)Cc1ccc(OC)cc1	nt	nt	nt	i	i	nt
COC(=O)Cn1cnc2c(Cl)nc(F)nc21	i	i	nt	i	i	nt
Cn1c(-c2ccccc2)cc(=O)n1-c1ccccc1	i	i	nt	i	i	nt
SMILES	HP1b binding inh	JMJD2A Tudor inh	G9a inh	Six1-Eya2 inh	CtBP-E1A blk	BAZ2B block
Cc1cccc(C)c1NC(=O)CN(C)S(=O)(=O)c1ccc2[nH]c3c(c2c1)CCCC3	i	?	14µM	nt	nt	40µM
CCc1ccc(NC(=O)CCNC(=O)Cn2cnc3ccccc3c2=O)cc1	i	50.1µM!	i	i	i	i
CCn1cnc2c(Nc3cc(F)cc(F)c3)nc(C(=O)COc3c(F)c(F)cc(F)c3F)nc21	nt	i	nt	nt	nt	nt
Cc1ccc(NC(=O)C2=CC(c3ccc(C)cc3)=NS(=O)(=O)N2C)cc1	i	?	40µM	i	i	i
CC(C)CCCC(C)C1CC(=O)C2=C3CCC4CC(O)CCC4(C)C3CCC21C (centres undefined)	nt	nt	i[12.7 µM]	nt	nt	nt
Cc1cccc(Nc2nnc(SC/C(O)=C(\C#N)c3nc4ccccc4[nH]3)s2)c1	i	i	15.8µM	i	i	i
Cn1c(SCC(=O)N/N=C/C=C\c2ccco2)nc2ccccc21	?	56µM	nt	i	i	?
O=C(NCc1cccc(C(F)(F)F)c1)c1csc(COCCO)n1	nt	nt	nt	i	i	nt
O=C(COc1ccc2ccccc2c1Br)Nc1ncn[nH]1	i	i	i	i	i	i
O=C(NCCc1ccccc1)c1cc2sccc2n1Cc1ccc(F)cc1	i	i	i	nt	nt	i
C/C(=N\NC(=O)c1cccnc1)c1nnn(-c2nonc2N)c1C	i	i	50µM	i	nt	i
Cc1ccc(-n2c(C)cc(C(=O)CSc3nnnn3C)c2C)cc1	i	?	14µM	i	i	50µM
O=C(C1CCN(S(=O)(=O)c2cnc[nH]2)CC1)N(CCc1ccccc1)Cc1ccccc1	i	i	i	i	nt	i
COc1cc(CN2CCCC(CO)(Cc3cccc(Cl)c3)C2)cc(OC)c1O (centres undefined)	i	i	50µM	i	i	i
CC1=C(C(=O)O)CC(S(=O)(=O)O)C1(C)C (centres undefined)	i	i	nt	i	i	nt
Cn1c(C(=O)NCCc2ccccc2)cc2sc(Cl)cc21	i	i	i	nt	nt	i
CCSc1nnc2c(n1)OC(c1ccc(C)s1)Nc1ccccc1-2 (centres undefined)	i	i	i	nt	nt	i
Cc1ccc(N(C)S(=O)(=O)c2nnc(NC(=O)c3ccco3)s2)cc1	i	?	4µM!	i	i	?
CCOC(=O)C1(C)CCCN(C(=O)Cc2ccc3ccccc3c2)C1 (centres undefined)	nt	nt	nt	i	i	nt
CC1(C(=O)NS(=O)(=O)c2cccc(F)c2)CCN1C(=O)c1cccc(F)c1 (centres undefined)	nt	nt	nt	i	i	nt
COc1ccc(CCNC(=O)CN(C2CCCCC2)S(C)(=O)=O)cc1OC	i	i	31.6µM	i	i	i
c1ccc2[nH]c(SCc3cn4ccccc4n3)nc2c1	i	i	44.7µM	i	i	i
CC1CC2=C(NC(=S)NC2c2cccc(F)c2)/C(=C/c2cccc(F)c2)C1 (centres undefined)	?	?	31.6µM	?	i	?
CN1C(=O)N(CC(=O)N2CCN(S(=O)(=O)Cc3ccccc3)CC2)C(=O)C12CCCCC2	i	i	56µM	i	i	i
CCOC(=O)c1sc(C)nc1C1CCN(C(=O)OCC)CC1	i	i	45µM	i	i	i
O=C(NCc1ccco1)c1ccc([N+](=O)[O-])o1	?	56.2µM	44.7µM	i	i	44.7µM
NS(=O)(=O)c1ccc(CNS(=O)(=O)c2ccc(Cl)nc2)cc1	i	i	56µM	i	i	i
Cc1ccc(C(=O)n2c(=S)nc3ccccn32)cc1	nt	nt	25µM	nt	nt	i
